# Screening results as filed in PubChem BioAssay.
# This excerpt belongs to a sample that is enriched for hits.
# mHTT-CaM PPI inh: mHTT-calmodulin interaction abrogation. AlphaScreen His-mHTT/GST-CaM binding, luminescence. AID 1671202. actives 3.6% (n = 190,000). inhibition, % at 15 µM. P42858;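 also: 0% = both proteins with DMSO and 100% = one protein alone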
# Pf apPOL inh: Pf-apPOL DNA polymerase inhibition; Recombinant Pf-apPOL, molecular beacon fluorescence, 1.5 h; actives 0.25% (n = 210,000); inhibition, % at 10 µM
# * hit, by the source's call; . = not tested or not shown; ! = not active in a repeat. Rule as the data show it: active = inhibition above about 50%; inactive = the rest.
SMILES,mHTT-CaM PPI inh,Pf apPOL inh
CC(C)(C)n1nc2c(c1NC(=O)c1ccc(F)cc1)CSC2,58*,-4
O=C(Nc1cccc(-c2nc3ccccc3o2)c1)c1ccccc1I,-4,-4
O=C(Nc1ccc(OCc2ccccc2)cc1)Oc1ccccc1N1CCCCC1,.,2
Cc1ccc(C(=O)NC(Nc2ccccc2C)C(Cl)(Cl)Cl)cc1 (centres undefined),-6,0
COc1ccc(C=C2Oc3c(ccc4c3CN(Cc3ccco3)CO4)C2=O)cc1OC,58*,-29
O=C1CCCC1CCCCCCCCCCCO (centres undefined),-8,.
COc1cccc(N=Cc2c[nH]c3ccccc23)c1,100*,2
COc1ccc(-c2nc(C(=O)NC3CC3)cs2)c(Cl)c1,2,94*
Cc1cc(C)n2nc(SCc3ccc(F)cc3Cl)nc2n1,52*,-9
Cc1ccc(S(=O)(=O)N2CCC(n3cnc4c(C)cccc4c3=O)CC2)cc1F,-2,-2
CC(Oc1ccc(Cl)cc1Cl)C(=O)NC1=NN(c2ccccc2)C(=O)C1 (centres undefined),68*,-6
O=C1c2ccccc2NC(c2cc3c(cc2[N+](=O)[O-])OCO3)N1c1ccccc1 (centres undefined),90*!,-1
CCOc1ccc(CCNC(=O)C2CC(=O)N(CCc3ccc(C)cc3)C2)cc1OCC (centres undefined),5,12
CC(C)c1nccn1CC1CCN(C(=O)c2cc(-c3ccccc3)on2)CC1,3,-10
O=C(Nc1ccc2c(c1)OCO2)C(=O)NC(c1ccccc1)c1ccccc1,-8,-7
N#C/C(=C\c1cc2c(cc1Br)OCO2)c1ccc([N+](=O)[O-])cc1,7,3
O=C(Nc1ccccc1)C1CCN(c2nnc3c(Cl)cccn23)CC1,-1,0
COc1cc(Cl)cc(/C=C2\C(=O)NN(c3ccc(C)c(Cl)c3)C2=O)c1O,13,-1
CC1CCCC(NC(=O)C2CCCN(S(=O)(=O)N3CCCCCC3)C2)C1C (centres undefined),20,-13
N#CC1=C(N)C(C#N)(C#N)C(c2cccc([N+](=O)[O-])c2)C2CCCC=C12 (centres undefined),53*,7
CCOC(=O)c1ccc(NC(=O)c2nc(C)n(C3CCN(C(C)=O)CC3)c2C)cc1,30,-5
O=C1c2ccccc2C(=O)c2c1oc1c3c(ccc21)OCN(CCC1=CCCCC1)C3,79*,-1
COc1ncc(C(=O)Nc2ccc(C)cc2F)c(C)n1,-8,-3
C=CCN(c1ccccc1)S(=O)(=O)c1ccc2[nH]cc(C(=O)NCCOC)c(=O)c2c1,50*,-10
O=c1/c(=C/c2ccccc2)sc2nc(-c3cccs3)nn12,4,-12
SMILES,mHTT-CaM PPI inh,Pf apPOL inh
COCC(=O)N1CC(C)C(c2nc(-c3ccccc3)no2)C1 (centres undefined),-5,1
COc1ccc(NC(=O)COc2ccccc2Cl)c(OC)c1,7,-3
O=C(O)c1ccccc1-c1ccc(/C=C/c2cc(C(F)(F)F)[nH]c(=O)n2)o1,3,-5
CC(=O)N1CCc2[nH]c3ccc(C(=O)NCc4ccc(N5CCCC5)cc4)cc3c2C1,89*,-2
N#CC1=C(N)OC2=C(C(=O)CC(c3ccccc3)C2)C1c1ccccc1F (centres undefined),14,-9
O=C1OC(c2cccs2)=N/C1=C/c1cccc(Br)c1,7,-2
COc1ccc(OC)c(NC(=O)c2c(NCc3cccs3)sc3c2CCC(C)C3)c1 (centres undefined),66*,-17
Cc1ccnc(NS(=O)(=O)c2ccc(NC(=O)c3ccc(-n4ccnc4)nn3)cc2)n1,-12,5
CCC(CC)C(=O)Nc1ccc(C)cc1,-5,3
CN(CC(=O)N1N=C(c2cccs2)CC1c1ccccc1F)C(=O)C1CC1 (centres undefined),18,-8
CC(C)(C)N=C1Nc2ccccc2NC12CCCN(C(=O)c1ccccc1)C2 (centres undefined),82*,-5
CN(CCNC(=O)CC1CCN(C(=O)C2CCCCC2)CC1)Cc1ccccc1,-3,-6
COC(=O)c1ccc(Cl)c(NC(=O)NCC23CC4CC(CC(C4)C2)C3)c1,-4,0
COC(=O)Oc1c(Cl)cc2oc(=O)sc2c1Br,93*,2
O=c1cc(-c2ccccc2[N+](=O)[O-])oc2ccccc12,5,-10
O=C(CSc1nc(-c2ccccc2)cn1-c1ccccc1F)Nc1ccccc1,54*,5
Cc1ccccc1C(=O)N1CC2CC1CC2NC(=O)c1ccccc1 (centres undefined),-2,-1
O=C(CSCC(=O)Nc1ccc(OC(F)(F)F)cc1)NNC(=S)Nc1ccccc1,.,-197
CCC(C)C(=O)Nc1nnc(CC(C)(C)C)s1 (centres undefined),-6,.
O=C(Nc1cccs1)Nc1ccccc1NC(=O)c1ccccc1Cl,3,1
O=C(O)c1cccc(N=Cc2cc(Cl)cc([N+](=O)[O-])c2O)c1,9,2
COc1ccccc1C(CC(=O)N1CCCC1)c1ccc2c(c1)OCO2 (centres undefined),6,2
C1Cc2nc(C3CC3)nc(NCC3CCCO3)c2C1 (centres undefined),0,-1
O=C(c1cccs1)N1N=C(c2cccs2)CC1c1cc([N+](=O)[O-])ccc1O (centres undefined),48,2
O=C(NCCO)c1ccc(N2C(=O)CCC2=O)cc1,-3,0
SMILES,mHTT-CaM PPI inh,Pf apPOL inh
COc1ccccc1N1CCN(C2CCN(Cc3cccc(F)c3)CC2)CC1,3,-3
Cc1ccc(-n2c(CN3CCN(C(=O)NCc4ccco4)CC3)nc3cccnc32)cc1,25,7
Cc1cccc(NC(=O)N2CCCC(CCC(=O)NCc3ccc(C(F)(F)F)cc3)C2)c1 (centres undefined),31,0
O=C(c1ccccc1)N1CCC(CCNS(=O)(=O)c2ccc(F)cc2)CC1,26,-2
CN(CCCNC(=O)C1(n2cccc2)CCCCC1)Cc1ccccc1,27,-16
Cc1noc(C)c1CCC(=O)Nc1cccc(-c2ccc(N3CCCC3)nn2)c1,27,-8
Cc1ccnc(SCCn2c(N3CCCC(C)C3)nc3c2c(=O)n(C)c(=O)n3C)n1 (centres undefined),2,-4
COc1ccccc1NC(=O)Nc1ccc(Cl)c(Cl)c1,-5,-5
Cc1ccc2ccc(C(Nc3ccccn3)c3ccccc3C)c(O)c2n1 (centres undefined),68*,-33
COc1ccccc1C1CCN(C(=O)CSCc2cccc3ccccc23)CC1,.,-6
Cc1ccc2ccc(C(Nc3ccccn3)c3ccc(N(C)C)cc3)c(O)c2n1 (centres undefined),100*,4
c1csc(C2=NN3C(C2)c2ccccc2OC3c2ccc3c(c2)OCO3)c1 (centres undefined),14,1
CC1(C)CC(=O)C2=C(C1)Nc1nc(-c3ccccc3)nn1C2c1ccccc1 (centres undefined),43,-2
O=C(c1csc(N2CCN(c3ccc(F)cc3)CC2)n1)N1CCCCC1,5,-8
O=C1c2[nH]nc(-c3ccccc3)c2C(c2cccc([N+](=O)[O-])c2)N1c1ccccc1 (centres undefined),28,28
Clc1ccc(C2Oc3ccccc3C3=C2C(c2ccccc2)n2ncnc2N3)cc1 (centres undefined),9,-6
CC(C)NC(=O)c1cncc(-c2ccc(F)cc2F)c1,6,63*
O=C(NC1CC1)c1ccc(OCC2CCN(C(=O)c3ccc(Br)o3)CC2)cc1,10,-6
COc1cc(CN2CCCCCCC2)cc(OC)c1O,72*,-4
